Assay results as given in PubChem BioAssay.
Calls of active or inactive are those of the source.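 The calls were made as follows: active = inhibition over a set limit, the all-compound mean plus 3 SD, in both replicate runs; inconclusive = over that limit in just one replicate run; inactive = at or under that limit in both runs.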

Assay: inhibitors of the yeast RAM network, pilot screen, dse1pr::URA3 reporter, 5-FOA selection (AID 869);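 also: 0% = DMSO wells with no growth and 100% = 10 µM 1-NA-PP1 with full growth; RAM network block rescues cells from 5-FOA so hits raise OD615 growth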
Details: S. cerevisiae dse1pr::URA3 5-FOA growth, OD615, 2 d; at 10 µM; hits give high values; strain carries analog-sensitive mutant Cbk1 kinase

inhibition, inactive:
O=C(NCCCN1CCCC1=O)c1ccc2c(c1)ncn2C1CCCCC1 0.03%
CC(CCc1ccccc1)NC(=O)CSc1nnnn1C (stereo unspecified) 1.61%
Cc1cccc(-c2nnc(-c3ccccc3)o2)c1 1.5%
COc1ccc2[nH]c(C)c(CCN3C(=O)C4CC=CCC4C3=O)c2c1 (stereo unspecified) 0.55%
CCc1ccccc1NC(=O)c1cc(-c2cccc(O)c2)on1 4.72%
O=C(O)[C@H](Cc1ccccc1)N1Cc2ccccc2C1=O 1.4%
c1cnn(-c2nc(N3CCOCC3)nc(N3CCOCC3)n2)c1 1.96%
O=C(COc1ccc(S(=O)(=O)NC2CCCCC2)cc1)N1CCN(c2ccc(F)cc2)CC1 -0.725%
Fc1ccc(C2CC(c3ccccc3)Nc3ncnn32)cc1 (stereo unspecified) 1.04%
Cn1c(C(=O)N2CCN(c3ncccn3)CC2)cc2c(=O)n(C)c3ccccc3c21 1.92%
Cc1csc2nc(CNS(=O)(=O)c3ccc4c(c3)OCCO4)cn12 3.93%
O=C(NC1CCCCC1)c1ccc(S(=O)(=O)N2CCOCC2)cc1 0.855%
CC(C)CC(NS(=O)(=O)c1ccc2c(c1)oc(=O)n2C)C(=O)N1CC=C(c2ccccc2)CC1 (stereo unspecified) 0.535%
O=C1CC(N2CCN(C/C=C/c3ccccc3)CC2)C(=O)N1CCc1ccccc1 (stereo unspecified) 1.02%
CC(=O)C(C)Oc1ccc2c3c(c(=O)oc2c1)CCCC3 (stereo unspecified) 2.3%
CCOC(=O)c1c(C)n(C)c2ccc(OCC(O)CN3CCCCCC3)cc12 (stereo unspecified) 0.77%
